Where two headings read alike, the source gives them in different places.
Experiments:
Parameters in all cases: species or system human, MV4-11 + K-562 + COLO205 + SK-N-BE2 + OVCAR-8
AKT1 = settings: read-out: apparent Kd, compound concentrations: 100 nM and 1000 nM (sheet 'Samples'), n = 1
CSNK1A1 = settings: read-out: apparent Kd; compound concentrations: 100 nM and 1000 nM (sheet 'Samples'), CATDS: 4.3569659230054097E-2; n = 1
CSNK1D = settings: read-out: apparent Kd, n = 1
MAP2K1 = settings: read-out: apparent Kd, n = 1
MAPK10 = settings: read-out: apparent Kd, compound concentrations: 100 nM and 1000 nM (sheet 'Samples'), n = 1
MAPK11 = settings: read-out: apparent Kd, compound concentrations: 100 nM and 1000 nM (sheet 'Samples'), n = 1
RIOK2 = settings: read-out: apparent Kd, compound concentrations: 100 nM and 1000 nM (sheet 'Samples'), n = 1
TAOK1 = settings: read-out: apparent Kd, compound concentrations: 100 nM and 1000 nM (sheet 'Samples'), n = 1
TGFBR2 = settings: read-out: apparent Kd, n = 1
EPHA2 = settings: read-out: apparent Kd, n = 1
EPHA4 = settings: read-out: apparent Kd, n = 1
EPHB2 = settings: read-out: apparent Kd, n = 1
EPHB4 = settings: read-out: apparent Kd, n = 1
PDGFRB = settings: read-out: apparent Kd, n = 1
ERCC2 = settings: read-out: apparent Kd, compound concentrations: 100 nM and 1000 nM (sheet 'Samples'), n = 1
MAP4K5 = settings: read-out: apparent Kd; compound concentrations:100 nM and 1000 nM (sheet 'Samples'); n = 1
BUB1 = settings: read-out: apparent Kd; compound concentrations:100 nM and 1000 nM (sheet 'Samples'); n = 1
PKN3 = settings: read-out: apparent Kd, compound concentrations: 100 nM and 1000 nM (sheet 'Samples'), n = 1
[1] = compound concentrations:100 nM and 1000 nM (sheet 'Samples')

## COc1ccc(Nc2nccc(N3CCC(NC(=O)Nc4ccc5c(c4)OCO5)C3)n2)cc1 (stereo not shown) [GSK1379745A]
AKT1; CATDS: 3.7255828319427503E-2
  potency estimated from few doses: 1760 nM
CSNK1A1
  potency estimated from few doses: 1260 nM
CSNK1D; compound concentrations: 100 nM and 1000 nM (sheet 'Samples'), CATDS: 3.4846409929325597E-2
  potency estimated from few doses: 2080 nM
MAP2K1; compound concentrations: 100 nM and 1000 nM (sheet 'Samples'), CATDS: 3.9281553351087697E-2
  potency estimated from few doses: 1560 nM
MAPK10; CATDS: 3.9230525665234099E-2
  potency estimated from few doses: 1570 nM
MAPK11; CATDS: 3.6090086264463E-2
  potency estimated from few doses: 1900 nM
RIOK2; CATDS: 4.3222091528321002E-2
  potency estimated from few doses: 1280 nM
TAOK1; CATDS: 4.1153987901417902E-2
  potency estimated from few doses: 1410 nM

## CS(=O)(=O)CCNCc1ccc(-c2ccc3ncnc(Nc4ccc(OCc5cccc(F)c5)c(C(F)(F)F)c4)c3c2)o1 [GW576484X]
AKT1; CATDS: 4.8644382119909499E-2
  potency estimated from few doses: 2100 nM
RIOK2; CATDS: 5.8358702635658101E-2
  potency estimated from few doses: 1410 nM
TAOK1; CATDS: 9.5612553502410894E-2
  potency estimated from few doses: 618 nM

## NC(=O)c1cccc(Nc2nccc(Nc3cccc4[nH]ncc34)n2)c1 [GW782612X]
TGFBR2; compound concentrations: 100 nM and 1000 nM (sheet 'Samples'), CATDS: 0.37560252723777299
  potency estimated from few doses: 17 nM

## Cc1ccc(O)cc1Nc1ccnc2cc(-c3ccc(CN4CCCCC4)o3)ccc12 [GW557777X]
EPHA2; compound concentrations: 100 nM and 1000 nM (sheet 'Samples'), CATDS: 3.25409539793877E-2
  potency estimated from few doses: 18.9 nM
EPHA4; compound concentrations: 100 nM and 1000 nM (sheet 'Samples'), CATDS: 4.01782030303919E-2
  potency estimated from few doses: 10.4 nM
EPHB2; compound concentrations: 100 nM and 1000 nM (sheet 'Samples'), CATDS: 4.4697919041746297E-2
  potency estimated from few doses: 7.87 nM
EPHB4; compound concentrations: 100 nM and 1000 nM (sheet 'Samples'), CATDS: 5.8010916452344102E-2
  potency estimated from few doses: 4.17 nM
PDGFRB; compound concentrations: 100 nM and 1000 nM (sheet 'Samples'), CATDS: 1.4075910538655201E-2
  potency estimated from few doses: 735 nM

## CN1C(=O)c2ccccc2N(C)c2nc(Nc3cnn(C4CCNCC4)c3)ncc21 [XMD-17-51]
ERCC2; CATDS: 1.6840556785817699E-2
  potency estimated from few doses: 788 nM
TAOK1; CATDS: 5.6290782434041703E-2
  potency estimated from few doses: 40.7 nM
TGFBR2; compound concentrations: 100 nM and 1000 nM (sheet 'Samples'), CATDS: 1.41245865647958E-2
  potency estimated from few doses: 1610 nM

## Nc1nc(-c2cccnc2)c(-c2ccnc3ccccc23)s1 [GW684083X]
CSNK1D; [1]
  potency estimated from few doses: 2190 nM

## COc1ccccc1CNC1=NC(=O)/C(=C/c2ccc3ncccc3c2)S1 [RO4503315-000]
TAOK1; CATDS: 7.1757893284069299E-2
  potency estimated from few doses: 1130 nM

## CCN(CC)CCOc1ccc(Nc2ncc3cc(-c4c(Cl)cccc4Cl)c(=O)n(C)c3n2)cc1 [SB-601273]
EPHA2; [1]
  potency estimated from few doses: 30.3 nM
EPHA4; [1]
  potency estimated from few doses: 162 nM
EPHB2; [1]
  potency estimated from few doses: 108 nM
EPHB4; [1]
  potency estimated from few doses: 30.2 nM
MAP4K5
  potency estimated from few doses: 2360 nM
PDGFRB; [1]
  potency estimated from few doses: 576 nM
TGFBR2; [1]
  potency estimated from few doses: 1260 nM

## CS(=O)(=O)Cc1ccc(Nc2nccc(-c3c(-c4cccc(NC(=O)C5CCCCC5)c4)nn4ncccc34)n2)cc1 [GSK350559A]
BUB1
  potency estimated from few doses: 267 nM
MAP2K1; [1]
  potency estimated from few doses: 2430 nM

## COc1ccc(-c2nc3n(c2-c2ccncc2)CCC3)cc1.COc1ccc(-c2nc3n(c2-c2ccncc2)CCC3)cc1.O=S(=O)(O)O.O=S(=O)(O)O [SKF-104493-B2]
AKT1; CATDS: 9.7335035775878098E-2
  potency estimated from few doses: 2500 nM
MAP2K1; compound concentrations: 100 nM and 1000 nM (sheet 'Samples'), CATDS: 9.8642022165156204E-2
  potency estimated from few doses: 2400 nM
PKN3; CATDS: 0.15312963325727599
  potency estimated from few doses: 911 nM

## CN(C)Cc1ccc(-c2ccc3c(Nc4ccc(Oc5ccccn5)cc4)ccnc3c2)o1 [GW567148X]
EPHA4; compound concentrations: 100 nM and 1000 nM (sheet 'Samples'), CATDS: 2.1324962018011699E-2
  potency estimated from few doses: 824 nM
EPHB2; compound concentrations: 100 nM and 1000 nM (sheet 'Samples'), CATDS: 2.3863521838316901E-2
  potency estimated from few doses: 615 nM
EPHB4; compound concentrations: 100 nM and 1000 nM (sheet 'Samples'), CATDS: 2.5851405238779799E-2
  potency estimated from few doses: 509 nM
ERCC2; CATDS: 2.5327932043398099E-2
  potency estimated from few doses: 534 nM
PKN3; CATDS: 1.7061922393971401E-2
  potency estimated from few doses: 1730 nM

## O=S(=O)(CCOCc1ccc(-c2ccc3ncnc(Nc4ccc(OCc5cccc(F)c5)c(Cl)c4)c3c2)o1)c1ccccc1 [GW615311X]
MAPK10; CATDS: 3.14341615066977E-2
  potency estimated from few doses: 1070 nM
MAPK11; CATDS: 2.56124612703456E-2
  potency estimated from few doses: 1650 nM
PKN3; CATDS: 2.28065209428794E-2
  potency estimated from few doses: 2200 nM

## CN1CCN(Cc2ccc(NC(=O)Nc3ccc(N(C)c4ccnc(Nc5ccc(CS(C)(=O)=O)cc5)n4)cc3)cc2)CC1.Cl [GW827654A]
PDGFRB; compound concentrations: 100 nM and 1000 nM (sheet 'Samples'), CATDS: 3.4418079191200303E-2
  potency estimated from few doses: 1860 nM

Source: PMC11062922 (Nature Chemical Biology, 2023)
